Measured values from PubChem BioAssay AID1256 (The Scripps Research Institute Molecular Screening Center, 2008).
The list shows a part of the results. Activity calls are given as the source filed them. Rule as the data show it: active = inhibition above about 20%; inactive = the rest.

Target: Neuropeptide Y receptor type 1 (Homo sapiens) (UniProt P25929)
Assay: NPY-Y1 receptor antagonists, selectivity check, counter-screen for NPY-Y2 antagonist project, cell-based (AID 1256);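 also: cells challenged with NPY then isoproterenol with cAMP sensed through a CNG channel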
Conditions: cell-based NPY-Y1 antagonism counterscreen; at 3.6 µM; hits give high values

Chain of Neuropeptide Y receptor type 1 (Homo sapiens) (P25929 whole entry, looked up): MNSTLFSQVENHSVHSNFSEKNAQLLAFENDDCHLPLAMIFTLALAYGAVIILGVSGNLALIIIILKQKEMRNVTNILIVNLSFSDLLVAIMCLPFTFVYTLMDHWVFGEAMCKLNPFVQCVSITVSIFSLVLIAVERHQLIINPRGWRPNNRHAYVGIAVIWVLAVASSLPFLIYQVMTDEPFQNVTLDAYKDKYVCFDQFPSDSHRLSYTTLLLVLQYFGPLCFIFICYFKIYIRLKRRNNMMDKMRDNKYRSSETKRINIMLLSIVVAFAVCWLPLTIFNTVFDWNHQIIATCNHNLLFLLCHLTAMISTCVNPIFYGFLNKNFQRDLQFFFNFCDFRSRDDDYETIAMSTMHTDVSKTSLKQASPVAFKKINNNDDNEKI

For O=C(COC(=O)c1ccccc1)Nc1ccc(Cl)cc1C(=O)c1ccccc1, the inhibition was 17.5% (inactive).
